High-throughput results: PubChem BioAssay, National Center for Advancing Translational Sciences (NCATS)
A selection: hits, their analogues and other compounds. The true share with any hit is near 11%.
JMJD2E inh = JMJD2E (human) inhibition | JMJD2E catalytic domain, FDH-coupled NADH fluorescence (FDH is formaldehyde dehydrogenase) | AID 2147 | Potency, µM (titrated, usually from 57.1 µM), without a hit: at the top dose activity change, negative = inhibition, most hits filed as inhibitors | hit rate 1.6% among 230,000 | B2RXH2;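 note: potency is the fitted concentration of half-maximal effect; 0% = wells with enzyme and -100% = buffer wells without enzyme; nearly all actives have a fitted effect of over 50% in size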
ALDH1A1 block = inhibitors of human aldehyde dehydrogenase 1A1. Purified ALDH1A1, NADH fluorescence, propionaldehyde substrate. P00352. hit rate 7.3% among 220,000. Potency, µM (doses to about 75.3 µM), for the others: at the highest dose activity, negative = inhibition, actives largely listed as inhibitors;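 note: potency is the fitted concentration of half-maximal effect; plate controls were no enzyme wells and a reference inhibitor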
Target sequence (P00352 whole entry, looked up): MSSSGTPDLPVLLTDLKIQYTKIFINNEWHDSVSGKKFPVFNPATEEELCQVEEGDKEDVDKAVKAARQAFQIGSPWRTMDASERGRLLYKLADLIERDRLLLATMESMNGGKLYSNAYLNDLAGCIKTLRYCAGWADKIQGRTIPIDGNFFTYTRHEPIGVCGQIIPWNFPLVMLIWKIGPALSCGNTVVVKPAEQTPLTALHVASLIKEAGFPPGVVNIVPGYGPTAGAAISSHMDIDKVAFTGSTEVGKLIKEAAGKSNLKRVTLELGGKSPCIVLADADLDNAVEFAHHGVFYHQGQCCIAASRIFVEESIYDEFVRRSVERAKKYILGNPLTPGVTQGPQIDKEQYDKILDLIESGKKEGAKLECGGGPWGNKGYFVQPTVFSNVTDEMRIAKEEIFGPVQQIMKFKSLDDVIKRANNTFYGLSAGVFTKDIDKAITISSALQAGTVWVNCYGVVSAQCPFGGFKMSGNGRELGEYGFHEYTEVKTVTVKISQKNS
HPGD inh = HPGD (human) dehydrogenase inhibition | Potency, µM, inactives show at the top dose activity change, negative = inhibition, hits mostly inhibitors | purified HPGD, NADH fluorescence kinetic, PGE2 substrate | hit rate 4.3% among 150,000; note: potency is the fitted concentration of half-maximal effect
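20 nM HPGD preincubated 15 min at room temperature with compound in 50 mM Tris-HCl pH 8, 0.01% Tween 20. Started with 1 mM NAD+ and 30 uM prostaglandin E2; NADH fluorescence (360/450 nm) read 5 times over 30-s intervals, last minus first.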
PNC inhibitor = blocks assembly of the perinucleolar compartment; PC3M PTB-GFP, PNC prevalence imaging, 16 h; stronger effect = lower value; hit rate 3.1% among 140,000; AID 2417; activity change (PNC), negative = inhibition, % at 10 µM;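 active = readout at or below -70, meaning at least 70% loss of cells showing the perinucleolar compartment, a nuclear body marking cancer cells; inconclusive = readout between -30 and a set limit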;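 note: plate controls were DMSO wells for no effect and camptothecin positive control wells for full effect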
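Compounds are pinned in duplicate onto adhered PC3M cells stably expressing GFP-tagged PTB and incubated 16 h at 37 C. Cells are then fixed, nuclei stained with Hoechst, and PNC-positive cells counted.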
Starred values were filed as active, the others as inactive; ? = inconclusive; · = not tested or not shown; ! = repeats disagree; [ ] = another dose, or the depositor's remark. Unless noted, calls come from the whole dose curve; as a rule, active = well fitted inhibition curve with a large enough effect (not every such curve was filed as active); inconclusive = small, poorly fitted or top-dose-only effect, or another doubt; inactive = no such curve, though single readings can be large or run the other way. Unless noted, % is set by controls: 0 for no effect and ±100 for the full control effect.

SMILES | JMJD2E inh | ALDH1A1 block | HPGD inh | PNC inhibitor
COC(=O)c1ccc(NC(=O)c2ccccc2NS(C)(=O)=O)cc1 | 0% | -2% | -12% | -104*
CC(=O)c1ccc(NC(=S)Nc2ccc(N3CCOCC3)cc2)cc1 | ? | 22µM* | · | ·
CC(CNC(=O)c1cccs1)c1ccc([N+](=O)[O-])cc1 (configuration not stated) | 0% | ? | · | ·
O=C(CN(Cc1ccc(F)cc1)C(=O)CCC(=O)Nc1ccccn1)NCc1ccco1 | -1% | 8% | -13% | 31
COc1ccccc1/C=C/C=N/N1CCN(Cc2ccc(Cl)cc2)CC1 | ? | 18µM* | -25% | 21
O=c1ccc2ccc(O)c(O)c2o1 | 7.1µM* | ? | ? | ·
COc1ccc(OCc2cc(-c3ccc(Cl)cc3)no2)cc1 | 2% | 2% | · | ·
CCOc1ccc(NCC(=O)Nc2ccc(Cl)cc2C)cc1 | 5% | 3.5µM* | -5% | -27
CCC(=O)Nc1cccc(NC(=S)NC(=O)c2ccccc2C)c1 | -5% | -16% | · | ·
CCCCC[C@H](O)/C=C/[C@@H]1[C@H]2C/C(=C/CCCC(=O)O)C[C@H]2C[C@H]1O | 3% | 12% | -10% | ·
CCCOC(=S)Nc1ccccc1 | 1% | 12% | 22µM* | -1
Cc1nc2n(n1)C(c1ccccc1)C1=C(CC(c3ccco3)CC1=O)N2 (configuration not stated) | -1% | ? | ? | -12
CCOC(=O)c1c(C)oc2ccc(OC(=O)COc3c(F)c(F)c(F)c(F)c3F)cc12 | ? | 2% | -20% | 31
O=C(NC(=S)Nc1cc(C(F)(F)F)ccc1Cl)c1ccccc1 | 0% | 25µM* | -11% | 45
N#Cc1c(-c2ccccc2F)cc(-c2cccnc2)nc1N | ? | ? | ? | -96*
CC(=O)OCC1CCCC2=C(C)C(=O)CCC21COC(C)=O (configuration not stated) | -4% | 5% | 2% | -109*
COc1ccc(-n2c(C(C)(C)C)csc2=Nc2c(C)n(C)n(-c3ccccc3)c2=O)cc1 | 0% | 3% | 2% | 69
Cc1occc1C(=O)Nc1nnc(-c2cccs2)s1 | ? | -15% | · | ·
COc1ccc(CCNc2nc(=S)[nH]c3cc(OC)c(OC)cc23)cc1OC | 3% | 10% | · | ·
C/C(=N\NC(=O)c1ccccc1-n1cccc1)C1CC1 | 5% | 4µM* | -15% | 39
CC(C)Cn1c(N)c(C(=O)CSc2ncnc3sc4c(c23)CCCC4)c(=O)n(C)c1=O | 4% | -7% | -13% | -8
COC(=O)c1ccc(C(NC(=O)c2cccnc2)NC(=O)c2cccnc2)cc1 | 2% | -2% | · | ·
COc1cccc(C(=O)N(c2ccc(C)cc2)C2C=CS(=O)(=O)C2)c1 (configuration not stated) | 0% | 3% | · | ·
COC(=O)NNS(=O)(=O)c1ccc(C)cc1 | 5% | -9% | -5% | -99*
O=C(CCc1ccccc1)NC(=S)Nc1ccc(S(=O)(=O)N2CCOCC2)cc1 | 2% | ? | -5% | ?
SMILES | JMJD2E inh | ALDH1A1 block | HPGD inh | PNC inhibitor
Cc1cccc(C(=O)NCC(c2ccc(F)cc2)N2CCOCC2)c1 (configuration not stated) | 6% | 19% | · | ·
NC(=O)CC(NC(=O)c1cccc(Br)c1)c1ccc(N2CCC(N3CCCC3)CC2)c([N+](=O)[O-])c1 (configuration not stated) | -9% | · | · | ·
CC(C)C(Nc1ccc(S(=O)(=O)N2CCOCC2)cc1[N+](=O)[O-])C(=O)O (configuration not stated) | 6% | 1.3µM* | · | ·
CCOC(=O)N1CCN(C(=O)C(=O)NNC(=O)COc2ccc(Cl)cc2)CC1 | 2% | 9% | -3% | -1
O=C(C1CCC(CNS(=O)(=O)c2cccs2)CC1)N1CCCCC1 (configuration not stated) | 5% | ? | 3.2µM* | ?
COc1ccc(C(C(=O)NC2CCCC2)N(CCN(C)C)C(=O)c2snc(C(N)=O)c2N)cc1 (configuration not stated) | ? | ? | ? | -114*
Cc1cc2nc(CCN(Cc3cccnc3)C(=S)Nc3ccccc3)[nH]c2cc1C | 14% | ? | -1% | -86*
COC(=O)[C@@]1(Cc2ccccc2)[C@H]2c3cc(C(=O)N(C)C)n(Cc4ccsc4Br)c3C[C@H]2CN1C(=O)c1ccccc1 | -18% | 15% | -4% | ·
O=C(CC(NC(=O)c1ccccc1Cl)c1ccccc1)NCCc1ccc(Cl)cc1 (configuration not stated) | 9% | -3% | -3% | -108*
O=[N+]([O-])c1ccccc1/C=N/n1c(C2CCCCC2)n[nH]c1=S | -2% | 7.1µM* | 16µM* | 19
O=C(Nc1nccs1)c1ccc(COc2ccc(F)cc2)o1 | -6% | ? | 14µM* | 31
COc1ccc2cc(/C=C3\SC(=S)NC3=O)c(N3CCOCC3)nc2c1 | -7% | 22% | 20µM* | ?
COc1cc(C=C2C(=O)c3ccccc3C2=O)cc(OC)c1 | -14% | · | · | ·
COc1ccc2sc(NC(=O)CC(C)C)nc2c1 | 1% | 25µM* | -24% | 24
O=[N+]([O-])c1ccc(-c2nnc(-c3ccccc3)c(NCCCO)n2)cc1 | -9% | ? | -18% | -85*
O=C(OCc1nc2ccccc2s1)c1ccc(Br)s1 | 5% | -4% | 16µM* | ?
O=C(Nc1nc2ccccc2s1)c1cc(-c2ccco2)nc2ccccc12 | ? | ? | ? | 4
Cc1cccc(CNc2ccnc(-c3ccoc3)n2)c1 | 12% | 13µM* | ? | ·
COc1ccc(S(=O)(=O)N(C)C)cc1NC(=O)Cc1c[nH]c2ccccc12 | 2% | -17% | · | ·
O=C(O)c1cccnc1SC1CC(=O)N(c2cccc(C(F)(F)F)c2)C1=O (configuration not stated) | 1% | 13µM* | -16% | 10
CCCCNS(=O)(=O)c1ccc2nc(SCC(=O)N3CC(C)OC(C)C3)[nH]c2c1 (configuration not stated) | -2% | ? | 16µM* | -11
Cn1cccc1C(=O)N1CCC2(CC1)CN(C(c1ccccc1)c1ccccc1)C2 | · | ? | -16% | ·
CCCCCCCN[C@H]1CCC[C@@H]1CCCCCCC(=O)O | 1% | -2% | -4% | ·
CSCCC(NC(=O)c1ccccc1)C(=O)Nc1ccc(NC(C)=O)cc1 (configuration not stated) | -4% | 14% | -6% | ?
CC(Sc1ccc(S(=O)(=O)N2CCOCC2)cc1[N+](=O)[O-])C(=O)O (configuration not stated) | -14% | ? | -17% | -20
COc1ccc(C2C(C#N)=C(N)OC3=C2C(=O)CC(C)(C)C3)cc1Cn1nc(C)c([N+](=O)[O-])c1C (configuration not stated) | 7% | 2% | 1% | 5
NC(=O)c1nn(CC(=O)Nc2ccc3c(c2)OCO3)cc1[N+](=O)[O-] | 1% | 8% | · | ·
O=C(NNc1cc(Br)c(O)c(Br)c1)c1ccccc1 | -28% | 18µM* | · | ·
O=C(O)Cn1nnc(-c2cccs2)n1 | 6% | 6% | -28% | 10
